Screens deposited in PubChem by National Center for Advancing Translational Sciences (NCATS).
The list is not random: actives were taken first. Their share in the collection is about 12%.
Sfp inh = qHTS Assay for Inhibitors of Bacillus subtilis Sfp phosphopantetheinyl transferase (PPTase) | Biochemical Sfp PPTase activity, qHTS | Potency, µM, hits mostly inhibitors | 310,000 compounds, 3.5% hits;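 also: the enzyme is Sfp with the accession as filed and its product quenches rhodamine fluorescence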
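After 15 min at room temperature with compound, 15 nM Sfp received 5 uM rhodamine-CoA plus 12.5 uM BHQ-2-ybbR (50 mM Hepes pH 7.6, 10 mM MgCl2). Rate came from the fluorescence difference over 30 min, ex 525/em 598 nm.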
HP1b binding inh = HTS for Inhibitors of HP1-beta Chromodomain Interactions with Methylated Histone Tails; 390,000 compounds, 0.56% hits; AlphaScreen HP1-beta / biotin-H3K9me3 peptide binding; Potency, µM (doses to about 114 µM), actives largely listed as inhibitors; AID 540317, 2011; Chromobox protein homolog 1 (Homo sapiens), P83916; also: nearly all actives have a fitted effect of over 70% in size
Target sequence (P83916 whole entry, looked up): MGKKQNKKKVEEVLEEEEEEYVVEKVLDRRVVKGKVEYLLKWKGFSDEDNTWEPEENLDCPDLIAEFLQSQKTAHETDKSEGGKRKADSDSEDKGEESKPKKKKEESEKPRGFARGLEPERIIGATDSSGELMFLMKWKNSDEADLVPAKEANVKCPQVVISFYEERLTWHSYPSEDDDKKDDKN
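AlphaScreen: HP1-beta (50 nM) preformed 30 min with biotin-H3(1-18)K9me3 peptide (50 nM) in PBS pH 7.4, 0.01% Tween-20. Compound added for 30 min at RT, then streptavidin donor/nickel chelate acceptor beads (10 ug/mL) for 30 min.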
JMJD2A Tudor = qHTS Assay for Inhibitors of JMJD2A-Tudor Domain | Potency, µM (top dose mostly 114 µM), most hits filed as inhibitors | Lysine-specific demethylase 4A (Homo sapiens), O75164 | 390,000 compounds, 4.4% hits | AID 504339, 2011 | AlphaScreen JMJD2A-Tudor / H3K4me3 peptide binding; also: nearly all actives have a fitted effect of over 50% in size
BAZ2B inh = qHTS Assay for Inhibitors of BAZ2B; Bromodomain adjacent to zinc finger domain protein 2B (Homo sapiens), Q9UIF8; AlphaScreen BAZ2B-H3K14Ac peptide displacement; Potency, µM (titrated, usually from 114 µM), most hits filed as inhibitors; 360,000 compounds, 4.4% hits; also: nearly all actives have a fitted effect of over 60% in size
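Multi-concentration screen (max 110 uM) measuring displacement of acetylated histone H3 peptide from BAZ2B by AlphaScreen, using 50 nM protein, 50 nM peptide and 10 ug/mL streptavidin donor plus Ni-chelate acceptor beads.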
PLK1 PBD inh = qHTS for Inhibitors of PLK1-PDB (polo-like kinase 1 - polo-box domain): Primary Screen | Serine/threonine-protein kinase PLK1 (Homo sapiens), P53350 | Plk1 PBD binding of FITC phosphopeptide, fluorescence polarization | Potency, µM, most hits filed as inhibitors | 360,000 compounds, 2.8% hits; also: series mostly up to about 57 µM; nearly all actives have a fitted effect of over 65% in size
G9a inh = qHTS Assay for Inhibitors of Histone Lysine Methyltransferase G9a. AID 504332, 2011. Histone-lysine N-methyltransferase EHMT2 (Homo sapiens), Q96KQ7. Potency, µM (series often up to 102 µM), usual class: inhibitors. 350,000 compounds, 8.8% hits. G9a H3K9 monomethylation, AlphaScreen, 2 h; also: nearly all actives have a fitted effect of over 75% in size
Target sequence (Q96KQ7 913-1193 limits assumed): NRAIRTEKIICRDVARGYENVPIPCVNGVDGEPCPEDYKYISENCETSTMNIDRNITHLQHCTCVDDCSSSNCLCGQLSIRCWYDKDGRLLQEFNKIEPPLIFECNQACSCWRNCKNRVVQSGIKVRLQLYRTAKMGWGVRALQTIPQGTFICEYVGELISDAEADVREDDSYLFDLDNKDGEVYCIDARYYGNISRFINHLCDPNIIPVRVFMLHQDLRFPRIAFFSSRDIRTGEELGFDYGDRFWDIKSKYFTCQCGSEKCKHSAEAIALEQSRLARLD
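G9a (20 nM) was preincubated 15 min with compound, then reacted 2 h at room temperature with 500 nM biotin-H3K9 peptide and 20 µM SAM. Monomethyl-H3K9 detected by AlphaScreen using anti-H3K9me1 antibody.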
Hits are given with their value; [ ] = another dose, or the depositor's remark. Calls follow the shape of the dose curve; as a rule, active = well fitted curve in the direction sought with a large enough effect; inconclusive = small, poorly fitted or top-dose-only effect, or another doubt; inactive = no such curve, though single readings can be large; an effect the other way counts as inactive or inconclusive.

`Cc1ccc(-c2[nH]ncc2CNCc2ccccc2)cc1` gave HP1b binding inh inactive and JMJD2A Tudor inactive.
`O=C(NN=C1CCCC1)c1ccccc1O` gave Sfp inh inactive, HP1b binding inh inactive, JMJD2A Tudor inconclusive, BAZ2B inh inactive and PLK1 PBD inh inactive.
For CC1=CC(C)(C)[N+](C)(C)c2ccc(C)cc21 the results were Sfp inh inactive, HP1b binding inh inactive, JMJD2A Tudor inconclusive, BAZ2B inh inconclusive, PLK1 PBD inh inactive and G9a inh 56µM.
Screening CN(Cc1ccccc1)C(=O)COC(=O)c1cncc(Br)c1 returned Sfp inh inactive, HP1b binding inh inactive, JMJD2A Tudor inactive, BAZ2B inh inactive, PLK1 PBD inh inactive and G9a inh inactive.
Screening Cc1cccc(C(=O)NC(=S)NNC(=O)COc2ccc(Cl)cc2)c1 returned Sfp inh inconclusive, HP1b binding inh inconclusive, JMJD2A Tudor inconclusive, BAZ2B inh inactive, PLK1 PBD inh 27µM and G9a inh 3.2µM.
Screening CC(C)(C)OC(=O)NCCCCC1=CC2=CC(=O)C(C)(OC(=O)CCc3ccccc3)C(=O)C2=CO1 (stereo unspecified) returned Sfp inh inactive.
For CCCCN(CC)CCCNC(=O)c1sc2nc3n(c(=O)c2c1C)CCCCC3 the results were HP1b binding inh inactive, JMJD2A Tudor inactive, BAZ2B inh inactive and G9a inh 8.91µM.
O=C(O)/C=C/C(=O)Nc1ccccc1C(=O)Nc1ccccc1 was read as Sfp inh 79µM, HP1b binding inh inactive, JMJD2A Tudor inactive, BAZ2B inh inactive, PLK1 PBD inh inactive and G9a inh inconclusive.
`COc1cc(-c2nnc(SCc3cc(=O)oc4cc(O)c(O)cc34)o2)cc(OC)c1OC` gave Sfp inh inactive, HP1b binding inh inactive, JMJD2A Tudor inconclusive, BAZ2B inh 7.94µM, PLK1 PBD inh inconclusive and G9a inh 4.47µM.
CCOc1ccccc1-n1c(SCC(=O)N(CC)CC)nnc1-c1ccccn1 was read as Sfp inh inactive, HP1b binding inh inactive, JMJD2A Tudor inactive, BAZ2B inh inconclusive, PLK1 PBD inh inactive and G9a inh inactive.
O=C(COC(=O)c1ccc(F)cc1F)NCc1ccc2c(c1)OCO2 was read as HP1b binding inh inactive, JMJD2A Tudor inactive and PLK1 PBD inh inactive.
For COc1ccccc1-n1cnnc1SCC(=O)c1c[nH]c2ccccc12 the results were Sfp inh inactive, HP1b binding inh inactive, JMJD2A Tudor inactive, BAZ2B inh inactive, PLK1 PBD inh 26.7µM and G9a inh inactive.
COc1ccc(N2CSC3=C(C#N)C(c4cccs4)CC(=O)N3C2)cc1 (stereo unspecified) was read as Sfp inh 2.2µM, HP1b binding inh inactive, JMJD2A Tudor inactive, BAZ2B inh 50µM, PLK1 PBD inh inactive and G9a inh 2.8µM.
For COc1ccccc1NC(=O)CCn1cnc2ccccc2c1=O the results were HP1b binding inh inconclusive, JMJD2A Tudor 5µM, BAZ2B inh inconclusive and G9a inh inactive[12.7 µM].
Screening CCCn1c(=S)[nH]c2cc(C(=O)N3CCN(C(=O)OCC)CC3)ccc2c1=O returned Sfp inh inactive, HP1b binding inh inactive, JMJD2A Tudor inactive, BAZ2B inh inactive, PLK1 PBD inh inactive and G9a inh inactive.
Screening COc1ccc(N2CCN(C(=O)c3ccc(OCC4CCCO4)cc3)CC2)cc1 (stereo unspecified) returned Sfp inh inactive, HP1b binding inh inactive, JMJD2A Tudor inactive, BAZ2B inh inactive, PLK1 PBD inh inactive and G9a inh inconclusive.
`CN(C)C(CNS(=O)(=O)c1cc([N+](=O)[O-])ccc1Cl)c1ccco1` (stereo unspecified) gave HP1b binding inh inactive, JMJD2A Tudor inconclusive and PLK1 PBD inh 26.7µM.
Screening Nc1nc(N)c2[nH]c(=S)[nH]c2n1 returned HP1b binding inh inconclusive, JMJD2A Tudor 3.55µM and PLK1 PBD inh 23.8µM.
COc1ccc(C(=O)/C=C/c2cccs2)c(OC(=O)N2CCOCC2)c1 was read as Sfp inh inactive, HP1b binding inh inactive, JMJD2A Tudor inactive, BAZ2B inh inactive, PLK1 PBD inh inactive and G9a inh inactive.
For O=[N+]([O-])c1cccc(NC2=NCCC2)c1 the results were Sfp inh inactive, HP1b binding inh inactive, JMJD2A Tudor inactive, BAZ2B inh inactive, PLK1 PBD inh inactive and G9a inh inactive[12.7 µM].
Fc1ccc(-n2[nH]nnc2=S)cc1N1CCCC1 was read as Sfp inh 79µM, HP1b binding inh inconclusive, JMJD2A Tudor 79µM, BAZ2B inh inconclusive, PLK1 PBD inh inconclusive and G9a inh inconclusive.
`COc1ccccc1NC(=S)NNC(=O)c1ccncc1` gave Sfp inh inactive, HP1b binding inh inactive, JMJD2A Tudor inactive, BAZ2B inh inactive, PLK1 PBD inh inactive and G9a inh inconclusive.
For CC(=O)NC(c1ccc(Cl)cc1)c1c(O)ccc2ccc(O)cc12 (stereo unspecified) the results were Sfp inh inactive, HP1b binding inh inactive, JMJD2A Tudor inactive, BAZ2B inh inactive, PLK1 PBD inh inactive and G9a inh 40µM.
O=C(NCCO)C(=O)NCC1OCCCN1S(=O)(=O)c1ccc2c(c1)OCCO2 (stereo unspecified) was read as Sfp inh inactive, HP1b binding inh inactive, JMJD2A Tudor inactive, BAZ2B inh inactive, PLK1 PBD inh inactive and G9a inh inactive.
`CCCCN(C(=O)c1ccc(-c2ccc(Cl)cc2)o1)c1c(N)n(CCC)c(=O)[nH]c1=O` gave HP1b binding inh inactive, JMJD2A Tudor inactive, BAZ2B inh inactive, PLK1 PBD inh inconclusive and G9a inh 8.9µM.
`Cn1c(=O)c2c(nc(NN=C3CCCCC3)n2C)n(C)c1=O` gave Sfp inh inactive, HP1b binding inh inconclusive, JMJD2A Tudor inactive, PLK1 PBD inh inactive and G9a inh 50µM.
O=C(NC(=S)NC1CCS(=O)(=O)C1)c1ccccc1Br (stereo unspecified) was read as Sfp inh inactive, HP1b binding inh inactive, JMJD2A Tudor inactive, BAZ2B inh inactive, PLK1 PBD inh inactive and G9a inh inactive.
CSc1nccc(-c2nn(-c3ccc(C)cc3)ccc2=O)n1 was read as Sfp inh inactive, HP1b binding inh inactive, JMJD2A Tudor 56.2µM, BAZ2B inh 25.1µM, PLK1 PBD inh inconclusive and G9a inh inactive.
